Source: PubChem BioAssay AID1272365 (Small Molecule Screening Facility, UW Madison, 2023)
“And” between values parts separate entries of the source, which are not always exact repeats. Equal values may be shown once. In all, about 430,000 compounds went through this assay and about 2,600 (0.6%) were called active. Cut-off read from the data, not from the text of the source: active = inhibition mostly above about 37% (no sharp cut-off); inactive = mostly below about 20%. For the sample, actives were picked, then their nearest neighbours and some compounds at random.

Each molecule was assayed on PriA–SSB C-terminal tail interaction (Klebsiella pneumoniae) (assay: blocks PriA binding to SSB C-terminal tail, primary screen, biochemical, AlphaScreen (AID 1272365;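 note: plate controls were negative control peptide for no effect and reference peptide for full effect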)). Conditions: AlphaScreen SSBct-PriA binding, biotinylated peptide; at 33 µM, stronger effect = higher value.

Structure (SMILES)	inhibition
COc1ccc2cc(C(=O)N(CCc3cccs3)C3CC3)[nH]c2c1	-1% (inactive)
COc1ccc(CCNS(=O)(=O)c2cccc([N+](=O)[O-])c2)cc1	0.99% (inactive)
CSc1ccc(C=NNC(=O)CNc2ccc3ccccc3c2)cc1	47.7% (active)
Cc1cc(-c2nnc(NC(=O)Cc3ccccc3)o2)n(C)n1	14% (inactive)
COc1ccc(OCc2nc(-c3ccccn3)n[nH]2)cc1	101% (active)
O=C([C@@H]1CC=CCC1)N1CCN(c2ccc(-n3cncn3)nn2)CC1	-9% (inactive)
Cc1ccc(NC2=NC(c3ccccc3)n3c(nc(C)cc3=O)N2)cc1 (stereo unspecified)	-5.57% (inactive)
O=C1c2ccccc2NC(c2ccccn2)N1NS(=O)(=O)c1ccccc1 (stereo unspecified)	-13.5% (inactive)
COc1cccc(Cn2cc(C(=O)c3ccccc3)c(=O)c3cc4c(cc32)OCCO4)c1	-13% (inactive)
Cc1noc(C)c1CC(=O)NCCn1cnc2ccsc2c1=O	-1% (inactive)
Cc1cc(C)c2nc(N(CCn3cccn3)C(=O)c3cc4ccccc4o3)sc2c1	-1% (inactive)
CN1CCN(c2nc3ccc(NC(=O)c4ccc5c(c4)OCO5)cc3s2)CC1	-2% (inactive)
Cc1cc(OCC(=O)NCCc2ccccc2)ccc1C(C)C	-16% (inactive) and -56% (inactive)
NCCc1csc2nc(-c3cccc(F)c3)nn12	16% (inactive)
O=C(Nc1nc(-c2ccccn2)cs1)c1ccc(-c2ccccc2)cc1	-19% (inactive)
Brc1ccc(-c2nn[nH]n2)cc1	-6.63% (inactive)
CCOC(=O)CNC(=O)NC1CC(=O)N(c2ccccc2)C1 (stereo unspecified)	32% (inactive)
O=C(NCc1ccc2c(c1)OCO2)c1csc(Nc2ccccc2)n1	0% (active)
Cn1c(Nc2ccccc2)cc(=O)n(C)c1=O	43.6% (active)
Cc1ccc(OCc2ccc(-c3nc(C#N)c(N4CCCCCC4)o3)o2)cc1	39.5% (inactive)
Cc1cccc(N=C2NN=C(c3c[nH]c4ccccc34)CS2)c1	48.7% (active)
COc1ccc(OC)c(Nc2nc(CC(=O)N3CCc4ccccc43)cs2)c1	12% (inactive)
O=c1[nH]c(=S)[nH]c2sc3c(c12)CCC3	18% (inactive)
CCOc1cc(C=NNC(=O)c2cccc(S(=O)(=O)N3CCOCC3)c2)ccc1OCC(=O)N(C)C	-12.5% (inactive)

Structure (SMILES)	inhibition
CC(C)c1ccc(/C=C2\CC/C(=C\C=NN(C)C)C2=O)cc1	5.12% (inactive)
Cn1nnc2c(N3CC(C(=O)Nc4ccc5cn[nH]c5c4)C3)ncnc21	2% (inactive)
O=[N+]([O-])c1cc(C(F)(F)F)ccc1NN=C1CCCC1	43.5% (active)
O=C(O)/C=C\C(=O)NCc1ccc2c(c1)OCO2	-5% (inactive)
O=S(=O)(NCC1(CO)CC1)c1cccc(Cl)c1	-9% (inactive)
O=[N+]([O-])c1cc(S(=O)(=O)N2CCCC2)ccc1NN=C1CCCC1	11.5% (inactive)
Cc1cccc(NC(=O)Nc2ccc(Nc3ccc(-n4cccn4)nn3)cc2)c1C	66% (active) and 33% (inactive)
Cc1onc(-c2ccccc2Cl)c1C(=O)NCCn1ccc2ccccc21	5% (inactive) and 69.4% (active)
O=C(CSc1ccc(-c2ccc(-n3cccn3)cc2)nn1)Nc1ccc([N+](=O)[O-])cc1	-0.41% (inactive)
O=C(COc1ccccc1F)NNC(=O)c1ccc(N2CCCCC2)c([N+](=O)[O-])c1	13.6% (inactive)
COc1ccc(OC)c(C(=O)Nc2nnc(Cc3ccc(Cl)s3)o2)c1	-12% (inactive)
Cc1cc(NC(=O)C(=O)NCc2cccnc2)ccc1N1CCCC1=O	0% (inactive)
O=C(Nc1cnc(N2CCN(c3ccccc3)CC2)nc1)c1c(F)cccc1F	-6% (inactive)
CCOc1ccc(NC(=O)CCS(=O)(=O)c2cccc3nsnc23)cc1	-12% (inactive)
O=C(NCc1cncc(-c2cccs2)c1)c1ccc2ncsc2c1	-4% (inactive)
c1ccc(OCc2nc(-c3ccccn3)n[nH]2)cc1	104% (active)
c1ccc(-c2nc3ccc4ncccc4c3nc2-c2ccccc2)cc1	-12% (inactive)
COc1cc(NS(=O)(=O)CCc2ccccc2)ccc1N1CCCC1=O	-16% (inactive)
Cc1onc(-c2ccccc2Cl)c1C(=O)NCCCS(=O)(=O)N1CCN(c2ccccn2)CC1	-12% (inactive)
COc1ccc(NC(=O)Nc2nnc(SCC(=O)Nc3cccc([N+](=O)[O-])c3)s2)cc1	-16% (inactive)
N#CCCSc1ccccc1NC(=O)c1ccc([N+](=O)[O-])o1	-9% (inactive)
CC(Cc1cccs1)NC(=O)Cc1ccccc1Cl (stereo unspecified)	-11% (inactive)
O=C(Nc1nnc(C2CCCO2)o1)c1sc2ccccc2c1Cl (stereo unspecified)	34% (inactive)
COc1cccc(OC)c1C(=O)N1CCN(Cc2cccnc2)CC1	49% (active)

Structure (SMILES)	inhibition
O=C(c1ccc(Br)o1)N1CCC(CSc2ccccn2)CC1	7% (inactive)
CC(=O)Nc1ccc(C(=O)N2CCc3nc4ccc(Cl)cn4c(=O)c3C2)cc1	-7% (inactive)
COCCN1CCCc2ccc(NC(=O)c3ccc(OC)cc3)cc21	45% (inactive)
CCCCOC(=O)NCN1C(=O)C2C3C=CC(C3)C2C1=O (stereo unspecified)	9.26% (inactive)
O=C(COc1ccc(Cl)cc1Cl)Nc1nnc(C2CCCO2)o1 (stereo unspecified)	63% (active)
COc1ccccc1C(=O)N1CCN=C1SCc1cccnc1	-0.73% (inactive)
CC1(C)N=C(c2ccccn2)C(C)(C)N1O	-5.91% (inactive)
O=C(NCCCn1ccnc1)c1cc2c(s1)CCCC2	44.7% (active)
COc1cccc2cc(C(=O)Nc3ccc4nc(N5CCN(C)CC5)sc4c3)oc12	-6% (active)
CN1CCCc2cc(CCNC(=O)C(=O)Nc3ccc4c(c3)OCCO4)ccc21	-11% (inactive)
O=[N+]([O-])c1cc(C(F)(F)F)ccc1NCCc1ccncc1	-11.2% (inactive)
CS(=O)(=O)c1ccc(-c2ccc(NS(=O)(=O)c3ccc4c(c3)CCCC4)cc2)nn1	-11% (inactive)
COc1ccc(OC)c(NC(=O)CSc2nccn2-c2cccc(C(F)(F)F)c2)c1	10% (inactive)
COc1cc(CO)ccc1OCC(=O)Nc1cccc2ccccc12	-4.4% (inactive)
O=C(c1cc2n(n1)CCCO2)N1CCN(Cc2cccnc2)CC1	-17% (inactive)
COC(=O)c1ccc(C=NN2C(C)CCCC2C)cc1 (stereo unspecified)	14.5% (inactive)
Cc1ccc(C)c(CSc2nnc3n(C)c(=O)c4ccc(C(=O)NC5CCCC5)cc4n23)c1	0% (inactive)
c1ccc(-c2nc(-c3cnccn3)n[nH]2)nc1	125% (active)
O=C(c1cc(Cl)sc1Cl)N(CC1CCCO1)c1nc2c(F)cc(F)cc2s1 (stereo unspecified)	-20% (inactive)
Cn1cc(S(=O)(=O)Nc2ccc(CC(=O)N3CCOCC3)cc2)cn1	6% (inactive)
Cc1ccc(S(=O)(=O)c2c(N)n(N=Cc3ccco3)c3nc4ccccc4nc23)cc1	11% (inactive)
CCc1nc2ccccc2c(=O)n1N=Cc1ccc(OC)cc1	4.76% (inactive)
Cc1ccccc1OCCC(=O)Nc1c(C)n(C)n(-c2ccccc2)c1=O	-12.4% (inactive)
